From PubChem BioAssay (Tox21)
Records with an inconclusive call do not appear. Activity calls are given as the source filed them. Unless noted, calls follow the shape of the dose curve; as a rule, active = well fitted curve in the direction sought with a large enough effect in the repeat runs; inconclusive = weak or mixed curves; inactive = no such curve, though single readings can be large; an effect the other way counts as inactive or inconclusive.

Assays:
[1] = qHTS assay for small molecule agonists of the p53 signaling pathway - cell viability (AID 651633; calls by dose curve;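 also: p53RE-bla HCT reporter cells with a stable beta-lactamase p53 reporter; nearly all actives have a fitted effect of over 30% in size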); details: p53RE-bla HCT-116 viability, ATP luminescence, 16 h; series mostly up to 83.3 µM
In short: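 p53RE-bla cells were treated with compound for 16 hours at 37 C. Cytotoxicity was then measured as CellTiter-Glo luminescence after 30 min at room temperature.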

[2] = qHTS assay for small molecules that induce genotoxicity in human embryonic kidney cells expressing luciferase-tagged ATAD5 - cell viability (AID 651634; calls by dose curve; also: nearly all actives have a fitted effect of over 25% in size); details: HEK293T ATAD5-luc cells viability, CellTiter-Fluor, 15.5 h; series mostly up to 83.3 µM
In short: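 Fluorescence from CellTiter-Fluor, reporting protease activity within live cells, served as the viability read-out. HEK293T cells carrying luciferase-tagged ATAD5 had been treated with compound for 15.5 hr at 37C.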

[3] = qHTS assay for small molecule disruptors of the mitochondrial membrane potential - cell viability (AID 720634; calls by dose curve;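 also: human HepG2 liver cancer cells; nearly all actives have a fitted effect of over 20% in size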); details: HepG2 viability, ATP luminescence (CellTiter-Glo), 1 h; series mostly up to 83.2 µM
In short: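 Cells: HepG2, 2,000/well, attached overnight. Compound 1 hr, 37 C/5% CO2. +m-MPI dye, +CellTiter-Glo 30 min RT. Readout: luminescence (ATP).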

[4] = qHTS assay to test for compound auto fluorescence at 590 nm (red) in HepG2 cells (AID 720674); details: HepG2 autofluorescence, red 540/590 nm, 1 h; series mostly up to 91.3 µM
In short: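 HepG2 cells, 2,000 per well in MEM with 10% FBS, attached overnight at 37 C, then got 23 nL compound or DMSO. After 1 hr at 37 C, 5% CO2, red fluorescence was read at 540/590 nm against Rose Bengal sodium as reference.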

[5] = qHTS assay to test for compound auto fluorescence at 535 nm (green) in HepG2 cells (AID 720675); details: green autofluorescence 485/535 nm, 1 h; series mostly up to 91.3 µM
[6] = qHTS assay to test for compound auto fluorescence at 460 nm (blue) in HEK293 cells (AID 720678); details: blue autofluorescence 405/460 nm; series mostly up to 91.3 µM
In short: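 HEK293 cells (2,000/well, medium with 10% dialyzed FBS) attached 4-5 hr, then exposed to compound overnight at 37C, 5% CO2. Blue fluorescence read at 405/460 nm, with triamterene as reference fluorophore.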

[7] = qHTS assay to test for compound auto fluorescence at 590 nm (red) in HEK293 cells (AID 720679); details: red autofluorescence 540/590 nm; series mostly up to 91.3 µM
In short: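 HEK293 cells (2,000/well, 10% dialyzed FBS) attached 4-5 hr, then dosed with compound or DMSO and incubated overnight at 37C, 5% CO2. Red fluorescence read at 540/590 nm, Rose Bengal sodium as reference fluorophore.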

[8] = qHTS assay for small molecule disruptors of the mitochondrial membrane potential (AID 720635); details: HepG2 mitochondrial membrane potential, Mito-MPS dye ratio; series mostly up to 83.2 µM
In short: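 HepG2 cells exposed to compound 1 hr at 37C, then Mito-MPS dye 30 min. Ratio read of aggregate (540/590 nm) versus monomer (490/535 nm) fluorescence.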

[9] = qHTS assay for small molecules that induce genotoxicity in human embryonic kidney cells expressing luciferase-tagged ATAD5 (AID 651632); details: HEK293T ATAD5-luciferase induction, 16 h; series mostly up to 83.3 µM; also: nearly all actives have a fitted effect of over 15% in size
In short: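 ATAD5-luc HEK293T, 2,000 cells/well; cpd or DMSO pin-transferred; 16 hr, 37C/5% CO2; Amplite 30 min RT; luminescence.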

Measured: Potency

CC1(C)[C@@H]2CC[C@@]1(C)[C@H](O)C2
not listed: [8] | [9]
inactive: all other assays above

NC(=O)N1c2ccccc2CC(=O)c2ccccc21
inactive: [1] | [2] | [8] | [6] | [7]

CC(C)C[C@@H](N)C(=O)O
not listed: [1] | [3] | [8]
inactive: all other assays above

CCCCN(CCC(=O)OCC)C(C)=O
not listed: [1] | [8] | [9]
inactive: all other assays above

CCCCCC(C)N (stereo not given)
not listed: [1] | [9]
inactive: all other assays above

CN(C)C(=O)Oc1cccc([N+](C)(C)C)c1
inactive: [2] | [4] | [6] | [7]

CCOCC(C)O (stereo not given)
not listed: [1] | [8]
inactive: all other assays above

Cc1ccc(-c2ncc(Cl)cc2-c2ccc(S(C)(=O)=O)cc2)cn1
not listed: [1] | [3] | [4]
inactive: all other assays above

O=C(O)CNC(=O)c1ccccc1
not listed: [5] | [9]
inactive: all other assays above
